About 1,700 (3.3%) of roughly 52,000 compounds were called active. For the sample, actives were picked, then their nearest neighbours and some compounds at random. Unmarked numbers belong to inactive results. Rule as the data show it: active = survival mostly below about 52% (no sharp cut-off); inactive = mostly above about 56%.

This assay concerns Wild type. The assay is described as follows: growth inhibition of S. aureus wild type versus tarO mutant, primary screen, teichoic acid synthesis inhibitors, RN4220, OD600 (AID 463173). The note with it: S. aureus RN4220 wild type/DeltatarO growth, OD600, 18 h, stronger effect = lower value, screened at 18.75 µg/mL (by protocol).
`Nc1ncc(S(=O)(=O)Nc2ccc(OC(F)(F)F)cc2)cn1`: the survival was 63%.

Regarding `CCOc1ccc(-n2c(=O)c3c(C)c(C(=O)N(C)C)sc3n(Cc3cc(C)ccc3C)c2=O)cc1`, the survival was -3% (active).

With `Cc1ccc(CNc2ccc(-c3nc(-c4ccncc4)no3)cc2[N+](=O)[O-])cc1`, the survival is 87%.

As for `COc1ccccc1NC(=O)c1sc2nc(C)c(C(=O)Nc3ccc(C)cc3C)c(-c3ccccc3Cl)c2c1N`, the survival is 139%.

Regarding `Cc1cccc(CNC(=O)c2ccc(N3Cc4ccccc4Oc4ncccc43)s2)c1`, the survival is 69%.

Regarding `S=c1n(-c2ccccc2)cnn1CN1CCCCC1`, the survival was 96%.

As for `Cc1cc(C)c(NS(=O)(=O)c2ccc3c(c2)CC(C)N3C(=O)C2CCC2)c(C)c1` (stereo unspecified), the survival is 64%.

For the compound `COc1cccc(C2C=C(c3ccccc3)Nc3c(C(=O)Nc4ccccc4)cnn32)c1OC` (stereo unspecified), the survival is 64%.

Consider `COc1cc2ccccc2cc1C(=O)Nc1ccc2oc(-c3ccc(F)cc3)nc2c1`, for which the survival was 81%.

Regarding `O=C(c1noc2c1CCCCC2)N1CCN(c2cccc(Cl)c2)CC1`, the survival was 73%.

Consider `Cn1c(=O)n(C)c2cc(N3CCOCC3)c(NS(=O)(=O)c3ccc(Cl)cc3)cc21`, for which the survival is 93%.

As to `COCCCNC(=O)C1CCN(Cc2cc3ccccc3n2Cc2ccccc2C)CC1`, the survival is 78%.

Take `O=C(NCc1ccc(F)cc1)C1CCCCN1S(=O)(=O)c1ccc(F)cc1` (stereo unspecified): the survival is 0% (active).

Consider `O=C(Nc1ccc(Cl)c(C(F)(F)F)c1)C1CCN(S(=O)(=O)c2cccc3nonc23)CC1`, for which the survival is 90%.

With `CCN(c1ccc(C)cc1C)S(=O)(=O)c1nnc(NC(=O)c2ccc(F)cc2)s1`, the survival was 20%.

As to `COc1ccc(OC)c(-c2cc(C(=O)Nc3cccc(Cl)c3C)no2)c1`, the survival was 26%.

Regarding `Cc1ccc(N(CC(=O)Nc2ccc(Br)c(C)c2)S(=O)(=O)c2cccs2)cc1`, the survival is 82%.

Turning to `CCc1ccc2oc(C(=O)NCCc3ccc(OC)c(OC)c3)cc(=O)c2c1`, the survival was 83%.

Consider `Cc1cccc(C(CC(=O)NCC2(c3ccccc3)CCCC2)c2ccccc2)c1O` (stereo unspecified), for which the survival is 2% (active).

Regarding `Cc1cc(C)cc(NC(=O)CN2C(=O)COc3ccc(S(=O)(=O)Nc4ccccc4)cc32)c1`, the survival is 98%.

In the case of `Cc1cccc(NC(=O)c2c(NC(=O)c3cccs3)sc3c2CCC(C)C3)c1` (stereo unspecified), the survival is 75%.

On to `Cc1ccccc1OCCCn1c(CCNC(=O)C2CCCCC2)nc2ccccc21`, for which the survival was 65%.

With `Cc1c(C(=O)N(C)C)sc2c1c(=O)n(-c1ccccc1C(F)(F)F)c(=O)n2Cc1ccccc1C#N`, the survival is 66%.

Turning to `COc1ccc2sc(N)nc2c1`, the survival was 115%.

Consider `CCOC(=O)CNC(=O)N1CCN(S(=O)(=O)c2ccc3c(ccn3C)c2)CC1`, for which the survival is 0% (active).

In the case of `Cc1nn(S(=O)(=O)c2ccccc2)c(C)c1S(=O)(=O)N1CCC(C)CC1`, the survival is 81%.

As for `COc1cc(NS(=O)(=O)c2ccc(NC(=O)COc3ccc(Cl)cc3Cl)cc2)nc(OC)n1`, the survival was 93%.

As to `COc1ccccc1C(=O)NCCn1cc(SCc2ccccc2Cl)c2ccccc21`, the survival was 28%.

For the compound `CCc1ccccc1N1CC(c2nc3ccccc3n2CC(C)C)CC1=O` (stereo unspecified), the survival was 91%.

For `Cc1ccc(S(=O)(=O)NCC(c2ccc(N(C)C)cc2)N2CCCC2)cc1` (stereo unspecified), the survival was 88%.

Take `CCOC(=O)C1CCN(C(=O)Cn2ncc3c4ccccc4n(Cc4ccc(F)cc4)c3c2=O)CC1`: the survival is 80%.

In the case of `O=C(Nc1ccccc1C(=O)NCc1ccccc1)c1ccco1`, the survival was 112%.

For the compound `CCOc1ccc(CN2CCN(C(=O)c3ccco3)CC2)cc1`, the survival was 103%.

For `CCC(Sc1nc2ccccc2c2nc(CCc3c(C)n[nH]c3C)nn12)C(=O)Nc1ccccc1F` (stereo unspecified), the survival is 91%.

Consider `COC(=O)CSc1n[nH]c(CNc2cccc(C)c2)n1`, for which the survival was 108%.

Regarding `CC1CCCCN1C(=O)CSc1c2c(nc3cc(Cl)ccc13)CCCC2` (stereo unspecified), the survival is -1% (active).

With `CCOc1cc(CNC(=O)C2CCN(c3nc4ccccc4[nH]3)CC2)cc(OCC)c1OCC`, the survival is -3% (active).

As to `CCCCN(CCCNC(=O)CN1N=C(c2ccc(C)cc2)CCC1=O)c1ccccc1`, the survival was 101%.

With `CCOc1ccc(OCC)c(NC(=O)c2cnn(-c3ccc(F)cc3)c2C2CCN(C(=O)OC(C)(C)C)CC2)c1`, the survival was 14% (active).

With `CCc1ccc(CNc2nc3nc(C)c(Cc4ccccc4)c(=O)n3[nH]2)cc1`, the survival is 93%.

In the case of `COC(=O)c1c(SC)nc2ccccc2c1OCc1ccc(C)cc1`, the survival was 75%.

As for `CCc1c(C)nc2nncn2c1Nc1ccc(C)c(F)c1`, the survival is 83%.

Turning to `Cn1c(=O)n(C)c2cc(N3CCOCC3)c(NS(=O)(=O)c3ccc(Br)cc3)cc21`, the survival was 82%.

Turning to `COc1ccc(Cl)cc1NCc1nnc2n1CCCCC2`, the survival is 0% (active).

With `CCOC(=O)c1cccc(NC(=O)C(C)n2c(C)c3cnn(-c4ccccc4)c(=O)c3c2C)c1` (stereo unspecified), the survival is 128%.

Consider `O=C(c1cc2ccccc2oc1=O)N1CCCCCC1`, for which the survival was 88%.

On to `COc1ccc(-c2cc(C(F)(F)F)c(C#N)c(SCC(=O)Nc3cccc(C)c3)n2)cc1`, for which the survival is 74%.

With `O=C(Nc1cccc(C(F)(F)F)c1)Nc1cccs1`, the survival is 4% (active).

As for `COc1ccc(C2=C/C(=C/c3ccco3)C(=O)O2)cc1`, the survival was 117%.

`O=C(CSc1nnc(-c2ccc(Cl)cc2)c(-c2ccc(Cl)cc2)n1)NC1CCCC1`: the survival was 65%.

Consider `Cc1cn(C)c(CC(=O)Nc2ccc(F)cc2Cl)c1C(=O)O`, for which the survival was 76%.

Take `CSc1ccc(CNC(=O)Cn2nc(N3CCN(c4ccccc4)CC3)ccc2=O)cc1`: the survival is 64%.

On to `CC(=O)N1c2c(cc(Br)cc2S(=O)(=O)NCc2ccccc2Cl)CC1C` (stereo unspecified), for which the survival was 73%.

Take `Cc1ccc(C2c3c(-c4cc(C)ccc4O)n[nH]c3C(=O)N2Cc2ccco2)cc1` (stereo unspecified): the survival was 1% (active).

In the case of `CCC(CO)Nc1ncnc2c1cnn2-c1ccc(C)cc1` (stereo unspecified), the survival is -6% (active).

For the compound `COc1cn(CC(=O)Nc2ccc(F)cc2)c(CN2CCCCC2)cc1=O`, the survival is 72%.

Consider `Cc1cccc(CN2C(=O)CC(c3ccc(Cl)cc3)c3c(C)nn(-c4nc(C)cc(C)n4)c32)c1` (stereo unspecified), for which the survival was 76%.

Regarding `Cc1cc(C)n2nc(-c3ccccc3)cc2n1`, the survival is 116%.

On to `Cc1ccccc1COC(=O)c1nn(-c2ccccc2)nc1N`, for which the survival was -9% (active).

In the case of `CCOC(=O)c1ccc(N2C(=O)c3n[nH]c(C)c3C2c2cccc(Br)c2)cc1` (stereo unspecified), the survival was 3% (active).

With `CC(C)(C)C1CCc2c(sc(NC(=O)c3ccco3)c2C(=O)Nc2ccccc2Cl)C1` (stereo unspecified), the survival was 108%.

Turning to `CCNC(=O)c1c(NC(=O)c2cc(=O)c3ccc(C)c(C)c3o2)sc2c1CCCC2`, the survival was 85%.

Regarding `CCCCn1cc(S(=O)(=O)c2ccc(Cl)cc2)c(=O)c2cc(F)c(N3CCCCC3)cc21`, the survival was 105%.

As to `COC(=O)c1sccc1S(=O)(=O)N(CC(=O)Nc1cc(C)ccc1C)c1ccc(C)c(C)c1`, the survival is 78%.

Regarding `Cc1ccc(-n2nnnc2CNC(=O)c2ccc(F)cc2)cc1C`, the survival is 124%.

On to `Cc1nn(-c2ccc(F)cc2)c(-n2cccc2)c1C(=O)NCCc1ccc(Cl)cc1`, for which the survival is 54%.

On to `COCCCNS(=O)(=O)c1cc(-c2onc(C)c2C)ccc1OC`, for which the survival is 111%.

`Cc1cc(-c2nc3ncccc3o2)ccc1NC(=O)COc1cc(C)c(Cl)c(C)c1`: the survival was 80%.

In the case of `CCc1ccccc1N(C)C(=O)c1cc2c(s1)-c1c(C)cccc1OC2`, the survival is 69%.

With `CC(=O)Nc1ccc(S(=O)(=O)N2CCC(c3ccncc3)CC2)cc1`, the survival was -6% (active).

In the case of `COc1ccc(CNC(=O)c2cc3sccc3n2C)cc1`, the survival was 67%.

Turning to `O=C(CCC(=O)N1Cc2ccccc2Oc2ncccc21)Nc1ccc(Cl)cc1`, the survival is 10% (active).

Take `Cc1ccc(Cn2c(-c3ccccc3)nc3ccccc32)cc1`: the survival was 8% (active).

As for `CC1CCN(S(=O)(=O)c2cc(C(=O)N3CCN(c4ccccc4F)CC3)n(C)c2)CC1`, the survival was 65%.

Take `Cc1c(Cl)cccc1-c1ccc(C(=O)Nc2ccc3oc(-c4cccnc4)nc3c2)o1`: the survival is 79%.

For `Fc1ccc(-n2nc(-c3ccccc3)c3cnc4ccccc4c32)cc1Cl`, the survival was 138%.

Consider `Cc1cc(-c2ccccc2)n2nc(-c3cccc(Br)c3)cc2n1`, for which the survival was 55%.

Consider `CC(=O)N1CCCc2cc(S(=O)(=O)N(Cc3ccccc3)C(C)C)ccc21`, for which the survival was 73%.

For `Cc1cccc(OC(=O)c2cc(-c3ccc(C)c(C)c3)on2)c1`, the survival was -7% (active).

`COc1ccc(-c2cc3nccc(-c4cc(Cl)c(C)cc4O)n3n2)cc1`: the survival is 82%.

`CC(C)C(=O)Nc1cccc(-c2nc3ccccc3o2)c1`: the survival was 103%.

As for `COc1cc(OC)c(NC(=O)Nc2cccc(OCc3cc(=O)n4ccccc4n3)c2)cc1Cl`, the survival was 87%.

Regarding `Cc1ccccc1NC(=O)C(Cc1ccccc1)N1Cc2ccccc2C1=O` (stereo unspecified), the survival was 76%.

As to `COc1ccc(OC(=O)c2cc(-c3ccc4c(c3)OCCO4)on2)cc1`, the survival was 109%.

Turning to `CCOC(=O)c1c(NC(=O)C2c3ccccc3Oc3ccccc32)sc2c1CCC(CC)C2` (stereo unspecified), the survival was 65%.

Turning to `COC(=O)c1ccc(Cl)cc1NC(=O)N(Cc1ccc(C)o1)C1CCN(C(C)=O)CC1`, the survival is 76%.

Turning to `Cc1ccccc1Cn1c(COc2ccc(Cl)cc2)nc2ccccc21`, the survival is 130%.

For `COc1ccc(CC(=O)Nc2cc(-c3cn4cccnc4n3)ccc2C)cc1OC`, the survival was 85%.

Turning to `CCOc1ccc(C(=O)Nc2cccc(C(=O)OCc3cc(=O)n4nc(C5CC5)sc4n3)c2)cc1`, the survival was 51%.

As to `Cc1ccc(C(C)C)c(OCCCn2c(=O)oc3ccc(C)cc32)c1`, the survival was -10% (active).

As to `CC(C)(C)c1ccc(C(=O)Nc2c(C(=O)c3ccc(F)cc3)oc3ccccc23)cc1`, the survival is 73%.

Consider `CCCCC1CCC(C(=O)N2CC(=O)Nc3ccc(Cl)cc3C2c2ccc(F)cc2)CC1` (stereo unspecified), for which the survival was 71%.

For the compound `Cc1nn(Cc2ccccc2)c(C)c1NC(=O)c1cc(C(C)C)on1`, the survival was 77%.

For the compound `Cc1ccc(CN2CCCn3nc(C(=O)NC(C)C)cc3C2=O)cc1`, the survival is -2% (active).

As to `CCOc1ccc(Cn2nnc3c(=O)[nH]c(C4CCN(C(=O)c5ccccc5)CC4)nc32)cc1`, the survival was 3% (active).

On to `COc1ccccc1C(=O)Nc1ccc(OCc2cc(=O)n3ccc(C)cc3n2)cc1`, for which the survival is 85%.

Source of the values: PubChem BioAssay AID463173 (ICCB-Longwood Screening Facility, Harvard Medical School, 2010).
